The text below walks through data of ChEMBL document CHEMBL5606460, “ASAP - DENV-2 NS2B-NS3 protease fluorescence single point” (2024).

For orientation: inhibition means the drop in the measured response relative to a control, in per cent.

The assay deals with Genome polyprotein (dengue virus type 2) (UniProt P29990).
Where [1] appears, read: Thailand/16681/1984, Concentration 25.0 uM, Number of replicates 1.0.

Each structure is given as a SMILES string. Hit rate of the full screen: of about 2,000 compounds, about 110 (5.5%) showed an effect of 50% or more. The sample as a whole holds a higher share of strong results than the screen did. Residues, ends and D or L forms follow the SMILES beside them. *: point of attachment. pNA = O=[N+]([O-])c1ccc(N*)cc1; Boc = CC(C)(C)OC(=O)*

As to `CC(C)Nc1nc2cc(NCc3cccc(C(N)=O)c3)ccc2[nH]1`, the inhibition by setting is: (Thailand/16681/1984, Concentration 49.5 uM, Number of replicates 2.0, Standard deviation 0.023235641877752903 %) -0.517%; (Thailand/16681/1984, Concentration 99.01 uM, Number of replicates 2.0, Standard deviation 0.06423980503181957 %) 1.24%; (Thailand/16681/1984, Concentration 198.0 uM, Number of replicates 2.0, Standard deviation 0.8255495407458023 %) 3.31%.
`CSCC[C@H](NC(=O)OC(C)(C)C)C(=O)N1CCC[C@H]1C(=O)Nc1ccc([N+](=O)[O-])cc1` (Boc-Met-Pro-pNA): the inhibition runs as follows: (Thailand/16681/1984, Concentration 49.5 uM, Number of replicates 2.0, Standard deviation 0.6934296230825803 %) 10.3%; (Thailand/16681/1984, Concentration 99.01 uM, Number of replicates 2.0, Standard deviation 0.4989876662884813 %) 17.1%; (Thailand/16681/1984, Concentration 198.0 uM, Number of replicates 2.0, Standard deviation 0.32485037523299065 %) 29.3%.
For the compound `CNC(=O)C1CCC(Nc2nc(Cl)cc3c(F)cccc23)CC1` (stereo unspecified), for the setting “Thailand/16681/1984, Concentration 49.95 uM, Number of replicates 2.0, Standard deviation 5.365912193998162 %”, the inhibition was -9.93%.
`C[C@@H](NC(=O)C1CCN(c2ccc(C=O)cc2)CC1)c1ccc2ccccc2c1`: the inhibition under setting [1] turned out to be 1.94%.
In the case of `Cc1nn(C)nc1-c1nn(C)cc1NC(=O)c1ccccc1C(F)(F)F`, the inhibition is -3.06% (Thailand/16681/1984, Concentration 49.5 uM, Number of replicates 2.0, Standard deviation 2.7709187614774393 %); -2.31% (Thailand/16681/1984, Concentration 99.01 uM, Number of replicates 2.0, Standard deviation 2.812620033505876 %); -2.5% (Thailand/16681/1984, Concentration 198.0 uM, Number of replicates 2.0, Standard deviation 2.009504923047635 %).
With `O=Cc1ccc(N2CCC(C(=O)N3CCCCC[C@H]3c3ccco3)CC2)cc1`, the inhibition under setting [1] is 13.4%.
Turning to `Cn1oc(C(=O)Nc2cc(Cl)cc(C(=O)NC(C)(C)CO)c2)cc1=O`, the inhibition is, setting by setting: (Thailand/16681/1984, Concentration 49.5 uM, Number of replicates 2.0, Standard deviation 0.8141956117621647 %) -0.341%; (Thailand/16681/1984, Concentration 99.01 uM, Number of replicates 2.0, Standard deviation 1.5201786631370027 %) 0.297%; (Thailand/16681/1984, Concentration 198.0 uM, Number of replicates 2.0, Standard deviation 2.6564108106217375 %) 1.39%.
For the compound `C[C@@H](O)CNC(=O)c1cc(Cl)ccc1NS(=O)(=O)c1ccc(Oc2ccccc2Cl)cc1`, the inhibition turned out to be 30.4% (Thailand/16681/1984, Concentration 49.5 uM, Number of replicates 2.0, Standard deviation 1.4145601780552486 %); 75.7% (Thailand/16681/1984, Concentration 99.01 uM, Number of replicates 2.0, Standard deviation 0.06674442365142796 %); 67% (Thailand/16681/1984, Concentration 198.0 uM, Number of replicates 2.0, Standard deviation 0.019135343573522066 %).
`O=Cc1ccc(N2CCC(C(=O)Nc3ncc(C(F)(F)F)cc3Cl)CC2)cc1`: under setting [1], the inhibition was 11.8%.
On to `Cc1cc(CO)c2cccc(CC(=O)NCCc3ncc[nH]3)c2n1`, for which the inhibition is 39.1% (Thailand/16681/1984, Concentration 49.95 uM, Number of replicates 2.0, Standard deviation 0.7345959673097169 %) and 77.7% (Thailand/16681/1984, Concentration 99.9 uM, Number of replicates 2.0, Standard deviation 0.015925439590932376 %).
`Cc1cc(CO)c2cccc(CC(=O)NCC(N)=O)c2n1`: the inhibition was -7.85% (Thailand/16681/1984, Concentration 49.95 uM, Number of replicates 2.0, Standard deviation 1.3653333333441007 %) and -6.61% (Thailand/16681/1984, Concentration 99.9 uM, Number of replicates 2.0, Standard deviation 0.5261932884148693 %).
As to `Cc1cc(N)cc(CNc2cccc3c(CO)cc(C)nc23)c1`, the inhibition (Thailand/16681/1984, Concentration 49.95 uM, Number of replicates 2.0, Standard deviation 2.268676515546947 %) is 34.9% and the inhibition (Thailand/16681/1984, Concentration 99.9 uM, Number of replicates 2.0, Standard deviation 1.0884002159453274 %) came to 63.5%.
With `Cc1cc(CO)c2cccc(NCc3ccc(S(N)(=O)=O)cc3)c2n1`, the inhibition reads like this: (Thailand/16681/1984, Concentration 49.95 uM, Number of replicates 2.0, Standard deviation 1.2377055953825635 %) 8.26%; (Thailand/16681/1984, Concentration 99.9 uM, Number of replicates 2.0, Standard deviation 1.691711110367126 %) 17.2%.
Turning to `Cc1cc(N)cc(CNC(=O)c2cccc(Cc3cccc4c(CO)cc(C)nc34)c2)c1`, the inhibition runs as follows: (Thailand/16681/1984, Concentration 49.95 uM, Number of replicates 2.0, Standard deviation 0.2659014326821377 %) 29.9%; (Thailand/16681/1984, Concentration 99.9 uM, Number of replicates 2.0, Standard deviation 1.3431613936290656 %) 54.9%.
On to `Cc1cc(CO)c2cccc(Cc3cccc(C(=O)NCc4ccc(C(N)=O)cc4)c3)c2n1`, for which the inhibition is, setting by setting: (Thailand/16681/1984, Concentration 49.95 uM, Number of replicates 2.0, Standard deviation 1.5788782649320652 %) -6.46%; (Thailand/16681/1984, Concentration 99.9 uM, Number of replicates 2.0, Standard deviation 2.3363374645660926 %) -3.45%.
For `Cc1cc(CO)c2cccc(Cc3ccccc3C(=O)NCCc3ncc[nH]3)c2n1`, the inhibition is, setting by setting: (Thailand/16681/1984, Concentration 49.95 uM, Number of replicates 2.0, Standard deviation 0.3032711887954129 %) 14.1%; (Thailand/16681/1984, Concentration 99.9 uM, Number of replicates 2.0, Standard deviation 0.18110062477906652 %) 34.2%.
Take `Cc1cc(N)cc(CNC(=O)Cc2cccc3c(CO)cc(C)nc23)c1`: the inhibition amounted to 39.7% (Thailand/16681/1984, Concentration 49.95 uM, Number of replicates 2.0, Standard deviation 0.21775017554498763 %) and 61.7% (Thailand/16681/1984, Concentration 99.9 uM, Number of replicates 2.0, Standard deviation 1.7887257377938661 %).
In the case of `Cc1cc(CO)c2cccc(NCc3ccc(C(N)=O)cc3)c2n1`, the inhibition (Thailand/16681/1984, Concentration 49.95 uM, Number of replicates 2.0, Standard deviation 1.5291755401543807 %) came out at 1.6% and the inhibition (Thailand/16681/1984, Concentration 99.9 uM, Number of replicates 2.0, Standard deviation 0.4954793626184345 %) came out at 6.67%.
On to `Cc1cc(CO)c2cccc(CC(=O)NCc3ccc(C(N)=O)cc3)c2n1`, for which the inhibition was -4.43% (Thailand/16681/1984, Concentration 49.95 uM, Number of replicates 2.0, Standard deviation 0.824600056542549 %) and 2.19% (Thailand/16681/1984, Concentration 99.9 uM, Number of replicates 2.0, Standard deviation 0.5940444883081935 %).
`Cc1cc(CO)c2cccc(Cc3cccc(C(=O)NCc4c(C)noc4C)c3)c2n1`: the inhibition by setting is: (Thailand/16681/1984, Concentration 49.95 uM, Number of replicates 2.0, Standard deviation 0.7006856245222158 %) 1.58%; (Thailand/16681/1984, Concentration 99.9 uM, Number of replicates 2.0, Standard deviation 0.008623919554905093 %) 5.27%.
Turning to `Cc1cc(CO)c2cccc(Cc3cccc(C(=O)NCCc4ncc[nH]4)c3)c2n1`, the inhibition is, setting by setting: (Thailand/16681/1984, Concentration 49.95 uM, Number of replicates 2.0, Standard deviation 2.0725920117726813 %) -4.03%; (Thailand/16681/1984, Concentration 99.9 uM, Number of replicates 2.0, Standard deviation 0.8997522707097182 %) 1.59%.
For `CSCC[C@H](NC(=O)OC(C)(C)C)C(=O)N1CCC[C@H]1C(=O)Nc1ccc(CN)cc1`, the inhibition reads like this: (Thailand/16681/1984, Concentration 49.5 uM, Number of replicates 2.0, Standard deviation 0.5873455681071067 %) 0.345%; (Thailand/16681/1984, Concentration 99.01 uM, Number of replicates 2.0, Standard deviation 0.9875045381203101 %) 1.56%; (Thailand/16681/1984, Concentration 198.0 uM, Number of replicates 2.0, Standard deviation 0.49996007837732465 %) 2.5%.
